# Tau fluor cs – counter-screen for tau fibril formation inhibitors; tau K18 P301L Alexa594 fluorescence, heparin fibrillization; Potency, µM (titrated, usually from 57.7 µM), inactives show top-dose activity change, negative = decrease; 280,000 tested, 0.93% active; active = well fitted curve in the direction sought with a large enough effect; inconclusive = small, poorly fitted or top-dose-only effect, or another doubt; inactive = no such curve, though single readings can be large; an effect the other way counts as inactive or inconclusive; note: nearly all actives have a fitted effect of over 55% in size
#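 Human tau K18 P301L (15 uM unlabeled, 0.24 uM Alexa 594-labeled) in 100 mM sodium acetate pH 7 with 20 uM heparin, 6 hr at 37 C. ThT 30 uM added, 1 hr ambient; Alexa 594 FP and total fluorescence read at 555/632 nm.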
# Tau fibril ThT – inhibitors of human tau fibril formation, thioflavin T binding | Potency, µM (top dose mostly 57.4 µM), inactives show at the highest dose activity, negative = inhibition, actives largely listed as inhibitors | 270,000 tested, 2.1% active | recombinant tau K18 P301L (four-repeat tau fragment), heparin-induced fibrillization, ThT fluorescence; active = well fitted curve in the direction sought with a large enough effect; inconclusive = small, poorly fitted or top-dose-only effect, or another doubt; inactive = no such curve, though single readings can be large; an effect the other way counts as inactive or inconclusive; note: nearly all actives have a fitted effect of over 55% in size
# Target sequence (P10636 561-689 P618L limits assumed): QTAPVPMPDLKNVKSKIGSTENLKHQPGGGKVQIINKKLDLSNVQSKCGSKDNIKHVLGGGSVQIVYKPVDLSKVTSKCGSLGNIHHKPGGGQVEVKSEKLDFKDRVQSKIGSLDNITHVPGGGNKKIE
#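 In this qHTS, human K18 P301L tau is incubated with compound and heparin for 6 hr at 37 C, and Thioflavin T fluorescence then reports fibril load.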
# HPGD inh – blocks human HPGD enzyme activity | purified HPGD, NADH fluorescence kinetic, PGE2 substrate | AID 894 | Potency, µM, for inactives: top-dose activity change, negative = inhibition, most hits filed as inhibitors | 150,000 tested, 4.3% active
#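 20 nM HPGD preincubated 15 min at room temperature with compound in 50 mM Tris-HCl pH 8, 0.01% Tween 20. Started with 1 mM NAD+ and 30 uM prostaglandin E2; NADH fluorescence (360/450 nm) read 5 times over 30-s intervals, last minus first.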
# Tau FP inhib – inhibitors of human tau fibril formation; P10636; K18 P301L tau heparin fibrillization, Alexa594 FP, 6 h; Potency, µM (top dose mostly 57.7 µM), without a hit: at the highest dose activity, negative = inhibition, actives largely listed as inhibitors; 280,000 tested, 0.39% active; AID 1468; active = well fitted curve in the direction sought with a large enough effect; inconclusive = small, poorly fitted or top-dose-only effect, or another doubt; inactive = no such curve, though single readings can be large; an effect the other way counts as inactive or inconclusive; note: nearly all actives have a fitted effect of over 55% in size
#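 FP of Alexa 594-tau after heparin (20 uM) induction. Substrate: human K18 P301L, 15 uM unlabeled, 0.24 uM labeled. Buffer 100 mM sodium acetate pH 7. 6 hr, 37 C.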
# JMJD2E inh – inhibitors of human JMJD2E histone demethylase | JMJD2E catalytic domain, FDH-coupled NADH fluorescence (FDH is formaldehyde dehydrogenase) | Potency, µM (top dose mostly 57.1 µM), without a hit: at the highest dose activity change, negative = inhibition, actives largely listed as inhibitors | 230,000 tested, 1.6% active;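 note: 0% = wells with enzyme and -100% = buffer wells without enzyme; nearly all actives have a fitted effect of over 50% in size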
# Target sequence (B2RXH2 1-337 limits assumed): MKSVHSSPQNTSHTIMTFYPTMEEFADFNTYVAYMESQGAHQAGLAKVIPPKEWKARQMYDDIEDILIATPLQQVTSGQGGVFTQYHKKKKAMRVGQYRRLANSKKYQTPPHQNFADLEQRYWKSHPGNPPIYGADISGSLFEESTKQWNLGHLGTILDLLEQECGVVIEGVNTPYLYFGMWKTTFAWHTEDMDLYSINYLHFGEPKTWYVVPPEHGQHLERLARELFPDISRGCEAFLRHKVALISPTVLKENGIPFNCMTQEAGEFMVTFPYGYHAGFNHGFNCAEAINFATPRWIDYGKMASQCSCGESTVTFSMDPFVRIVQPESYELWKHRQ
# ALDH1A1 inh – inhibitors of human aldehyde dehydrogenase 1A1; Potency, µM (doses to about 75.3 µM), for the others: at the top dose activity, negative = inhibition, most hits filed as inhibitors; P00352; Purified ALDH1A1, NADH fluorescence, propionaldehyde substrate; 220,000 tested, 7.3% active; AID 1030;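 note: plate controls were no enzyme wells and a reference inhibitor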
# Starred values were filed as active, the others as inactive; ? = inconclusive; . = no result given; [ ] = another dose, or the depositor's remark. Sampled rows, rich in hits. Any-hit rate of the full collection: about 9.9%. Unless noted, calls come from the whole dose curve; as a rule, active = well fitted inhibition curve with a large enough effect (not every such curve was filed as active); inconclusive = small, poorly fitted or top-dose-only effect, or another doubt; inactive = no such curve, though single readings can be large or run the other way. Unless noted, % is set by controls: 0 for no effect and ±100 for the full control effect; potency is the fitted concentration of half-maximal effect.
SMILES,Tau fluor cs,Tau fibril ThT,HPGD inh,Tau FP inhib,JMJD2E inh,ALDH1A1 inh
CCc1ccc(CN2CCCC(CCC(=O)N3CCN(c4ccccn4)CC3)C2)o1 (stereo unspecified),5%,-10%,.,-13%,?,.
CC(C)CO/N=C1/C[C@@H](O)[C@@H](O)[C@@H]2[C@@H]3C(=O)N(c4cccc(Oc5ccccc5)c4)C(=O)[C@H]3CC[C@H]12,-7%[11.6 µM],-7%[11.5 µM],.,0%[11.6 µM],.,-5%[13.5 µM]
Cc1ccccc1C(=O)NC1(C(F)(F)F)C(=O)Nc2c1c(=O)[nH]c(=O)n2CCc1ccccc1 (stereo unspecified),4%,0%,.,-3%,.,.
Cc1ccc2oc(-c3ccccc3)c(C(=O)O)c(=O)c2c1,-26%,?,14µM*,-8%,?,?
COc1ccc(C(=O)c2ccc(OC)c(Br)c2)cc1Br,-25%,-17%,-16%,-14%,8%,20µM*
CN1/C(=C\C(=O)C(F)F)C(C)(C)c2ccccc21,6%,-2%,-11%,0%,?,?
Cc1ccccc1-c1nc2sc3c(c2c(=O)o1)CCC3,-19%,?,16µM*,-10%,252%,-16%
CC(C)OC(=O)c1ccc(NC(=O)c2cncc(Br)c2)cc1,?,-9%,.,-14%,?,18µM*
COCCCNC(=O)c1ccc(-n2nc(C(F)(F)F)cc2-c2cccs2)cc1,-19%,-19%,14µM*,-4%,7%,20µM*
O=c1cc(CSc2nnnn2-c2ccccc2)nc2sccn12,4%,-2%,.,0%,-12%,13µM*
CCOC(=O)c1ccc(CC(=O)c2ccc(O)cc2O)o1,-27%,?,-12%,-3%,-20%,?
CC(C)(C)c1ccc(C(=O)NC(Cc2c[nH]c3ccccc23)C(=O)OCC(=O)c2ccc(Cl)cc2)cc1 (stereo unspecified),?,-15%,.,-12%,.,.
O=C(CN1CCNC(=O)C1)NCCc1ccc(Cl)cc1Cl,2%,0%,.,-2%,9%,2%
Cn1nnnc1SCC(=O)N1c2ccccc2Sc2ccccc21,-9%,-6%,-10%,-8%,6%,5%
COc1ccccc1Nc1nc(-c2sc(NC(=O)c3cccc(Cl)c3)nc2C)cs1,?,?,-22%,?,?,?
COc1cc2oc(=O)cc(-c3ccc(-c4ccc(CO)cc4)cc3)c2c(OC)c1OC,-26%[81.3 µM],-16%[81.4 µM],?,-9%[81.3 µM],.,?
CC(=O)C1=C(c2ccccc2)OC(N)=C(C#N)C1c1ccc(O)cc1 (stereo unspecified),-3%,-5%,-12%,-5%,-1%,20µM*
O=C(N/N=C/C=C/c1ccccc1)c1ccncc1,1%,-5%,-10%,5%,-1%,2%
Cc1ccc(C(C#N)c2ccc(C(=O)c3ccc(F)cc3)cc2)cc1 (stereo unspecified),-26%,-20%,-14%,-1%,-3%,?
O=C1C(Cl)=C(N2CCOCC2)C(=O)N1c1cccc(Cl)c1,?,13µM*,-10%,28µM*,-6%,?
Cc1ccc2nc(CSc3nc(C)cc(C)c3C#N)[nH]c2c1,?,13µM*,?,?,?,?
Cc1ccc(S(=O)(=O)Oc2ccc(/C=C3/N=C(c4ccccc4)OC3=O)cc2)cc1,2%,-9%,-25%,0%,3%,8.9µM*
CCCCN(CC)C(=O)c1ccc(-c2ccccc2)cc1,-1%,-3%,2µM*,0%,-8%,-3%
CCn1nnnc1SCC(=O)N1c2ccccc2CCc2ccccc21,-7%,-10%,-7%,3%,11%,2µM*
Cc1ccccc1C(=O)NCCSc1ccccc1,-7%,-4%,20µM*,1%,6%,-1%
SMILES,Tau fluor cs,Tau fibril ThT,HPGD inh,Tau FP inhib,JMJD2E inh,ALDH1A1 inh
CCSc1nnc(NC(=O)CSc2nnc(CNC(=O)c3ccc(OC)c(OC)c3)o2)s1,0%,-8%,-16%,-4%,-9%,?
Cc1ccc(-c2[nH]nc3c2C(c2ccoc2)C(C#N)=C(N)O3)cc1C (stereo unspecified),?,32µM*,-22%,?,?,-4%
CC(SCC(=O)Nc1ccc(S(=O)(=O)N2CCCCC2)cc1)C(=O)O (stereo unspecified),-11%,-12%,-2%,-4%,0%,28µM*
O=C(CN1C(=O)COc2ccc(S(=O)(=O)N3CCCC3)cc21)N1CCN(c2cccc(C(F)(F)F)c2)CC1,-7%,-1%,.,0%,.,.
CC1(C)C(=O)C2C[C@]3(O)C4=CC(=O)OC(c5ccoc5)[C@]4(C)CCC3[C@](C)(C2=O)C1CC(=O)O (stereo partly specified),-10%,-12%,-10%,2%,6%,8%
O=C(CN1C(=O)CCC1=O)Nc1cccc(NC(=O)CN2C(=O)CCC2=O)c1,-1%,2%,.,-3%,2%,2%
Cc1nn(-c2ccccc2)c2sc(C(=O)Nc3cccc(Br)c3)cc12,?,?,.,7.9µM*,.,.
CCCc1nnc(NC(=O)c2cc(=O)c3cc(C)c(C)cc3o2)s1,-6%,-16%,.,1%,.,.
S=C(NCCc1ccccc1)Nc1ccccn1,-1%,-2%,-5%,-1%,-30%,3.2µM*
O=c1cc(C(F)(F)F)nc(-c2ccccc2)[nH]1,1%,1%,14µM*,1%,-1%,14%
O=C1c2ccccc2C(=O)c2c(O)ccc(O)c21,-28%,?,-9%,?,-15%,3%
O=C(NCC(=O)N(c1cccnc1)C(C(=O)NC1CCCC1)c1ccc(F)cc1)c1ccco1 (stereo unspecified),10%,12%,.,2%,1%,6%
COc1ccccc1NC(=O)/C(C#N)=C/c1c(C)nn(-c2ccc(F)cc2)c1Cl,-2%,-8%,0%,6%,13%,8%
CC(C)(C)n1nnnc1CN1CCC(NC(=O)NC2CCCCC2)CC1,-3%,-7%,-5%,-3%,1%,-11%
Cc1ccc(Cn2nnc3c(=O)[nH]c(C4CCN(S(=O)(=O)c5ccc(F)cc5)CC4)nc32)cc1,-12%,-6%,-16%,12%,-11%,0%
O=C(C1CC(c2ccccc2O)=NO1)N1CCCCC1 (stereo unspecified),-8%,-13%,7.9µM*,-3%,1%,?
CCOC(=O)C1=C(C)NC(=S)N(C(C)=O)C1c1ccccc1 (stereo unspecified),-3%,-7%,-19%,-15%,-3%,25µM*
S=C(NCc1ccccc1)NCc1ccc2c(c1)OCO2,-5%,-6%,16µM*,-13%,9%,?
O=C(CCSCCC(=O)NCc1cccs1)NCc1cccs1,-2%,-15%,-4%,?,3%,-13%
O=C(O)CCC(=O)NCc1ccc(F)cc1,-1%,-9%,-1%,11%,-3%,6%

# From PubChem
